This passage reports Potency, outcome and max response results from PubChem BioAssay (NCATS).

Several values for one entry are separate records, joined by “and”; a condition that tells them apart may be missing. Equal entries are not always repeated. Inconclusive results are not listed. Activity calls are given as the source filed them. The call rests on the fitted dose curve; in most records, active means well fitted inhibition curve with a large enough effect; inconclusive means small, poorly fitted or top-dose-only effect; inactive means flat fitted curve, though single readings scatter.
On the % scale 0 is the no-effect control and ±100 the full control effect; potency means the concentration at half of the fitted maximal effect.

One experiment relates to HaCat. As to the kind of experiment: Cytotoxic Profiling of Annotated Libraries Using Quantitative High-Throughput Screening (AID 1296008). Further: nearly all actives have a fitted effect of over 60% in size. As to conditions: Five cell lines viability, CellTiter-Glo ATP luminescence, 48-72 h; max response: active compounds read low. In short, it runs like this:
(§1)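 Compounds were pin-transferred onto cells and incubated 48 or 72 hr at 37 degree Celsius, 95% humidity. CellTiter-Glo was added, plates sat 10 min at room temperature, then ATP-coupled luminescence was imaged as the viability read-out.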
(In general: Cellular ATP, detected with luciferase, serves as a proxy for viable cell number.)
For `CC(C)(C)c1nc2c3cc[nH]c(=O)c3c3cc(F)ccc3c2[nH]1`, the Potency is 6.62 µM (active). Turning to `O=c1c(O)c(-c2ccc(O)c(O)c2)oc2cc(O)ccc12`, the call was inactive. `N#CC(=C(N)Sc1ccc(N)cc1)c1ccccc1C(F)(F)F`: the Potency is 1.66 µM (active).

As to `COC[C@H](NC(=O)c1cnc(C)s1)C(=O)N[C@@H](COC)C(=O)N[C@@H](Cc1ccccc1)C(=O)[C@@]1(C)CO1`, the Potency was 0.662 µM (active). Regarding `CC(C)(O)CC[C@@H](O)[C@](C)(O)[C@H]1CC[C@@]2(O)C3=CC(=O)[C@@H]4C[C@@H](O)[C@@H](O)C[C@]4(C)[C@@H]3CC[C@]12C`, the max response is -11.3% (inactive). As for `NC(=O)N1CCC(CC(=O)N2CCC([C@H]3c4ncc(Br)cc4CCc4cc(Cl)cc(Br)c43)CC2)CC1`, the Potency is 10.5 µM (active).

For `COc1cc(OC)c(C=CS(=O)(=O)Cc2ccc(OC)c(NCC(=O)O)c2)c(OC)c1`, the max response was 3.08% (inactive).

With `CCCNC(=O)[C@H]1O[C@H]1C(=O)N[C@H](C(=O)N1CCC[C@@H]1C(=O)OC)C(C)CC` (some centres not stated), the outcome was inactive.

As to `OCCNC1CCCc2c1[nH]c1ccc(-c3ccccc3)cc21` (configuration not stated), the call was inactive.

As to `CN[C@H](CC(C)C)C(=O)N[C@H]1C(=O)N[C@@H](CC(N)=O)C(=O)N[C@@H]2C(=O)N[C@H]3C(=O)N[C@H](C(=O)N[C@H](C(=O)O)c4cc(O)cc(O)c4-c4cc3ccc4O)[C@H](O)c3ccc(c(Cl)c3)Oc3cc2cc(c3O[C@@H]2O[C@H](CO)[C@@H](O)[C@H](O)[C@@H]2O[C@H]2C[C@](C)(N)[C@H](O)[C@H](C)O2)Oc2ccc(cc2Cl)[C@H]1O`, the call was inactive. Regarding `Nc1nc(N)c2nc(-c3cccc(O)c3)c(-c3cccc(O)c3)nc2n1`, the Potency was 14.8 µM (active).

Regarding `C[N+](C)([O-])CCNc1ccc(NCC[N+](C)(C)[O-])c2c1C(=O)c1c(O)ccc(O)c1C2=O`, the max response is -8.98% (inactive). Consider `Cc1cncc2cccc(S(=O)(=O)N3CCCN(C(=O)CN)C[C@@H]3C)c12`, for which the Potency is 8.33 µM (active). On to `C=CC(=O)Nc1cc(NC(=O)c2ccc(C)c(NC(=O)c3ccno3)c2)cc(C(F)(F)F)c1`, for which the compound was called inactive.

Take `CCCCCCCCCCCC(CC1OC(=O)C1CCCCCC)OC(=O)C(CC(C)C)NC=O` (configuration not stated): the outcome was inactive. Regarding `COc1ccc(Nc2cc(-c3cnc(N)nc3)nc(N3CCOCC3)n2)cn1`, the Potency is 2.64 µM (active). On to `COc1cccc2c1C(=O)c1c(O)c3c(c(O)c1C2=O)C[C@@](O)(C(=O)CO)C[C@@H]3O[C@H]1C[C@H](N)[C@H](OC2CCCCO2)[C@H](C)O1` (some centres not stated), for which the Potency is 2.35 µM (active). For the compound `CC(O)(C#Cc1ccc2c(c1)N(c1nc(N)ncc1Cl)CC2)c1nccs1` (configuration not stated), the max response was -12.6% (inactive). With `Cc1ccc(-n2[nH]c(C)c(N=Nc3cccc(-c4cccc(C(=O)O)c4)c3O)c2=O)cc1C`, the Potency is 21.1 µM (active).

Regarding `CC(C)[C@H](CO)Nc1nc(Nc2cccc(Cl)c2)c2ncn(C(C)C)c2n1`, the Potency was 16.6 µM (active).

For the next experiment, the system named is KB-3-1. Described as above. Particulars: Five cell lines viability, CellTiter-Glo ATP luminescence, 48-72 h; max response: active compounds read low. In short, it runs like this:
as §1
`CC(C)(C)c1nc2c3cc[nH]c(=O)c3c3cc(F)ccc3c2[nH]1`: the max response was -11.6% (inactive).

As to `CC(C)Oc1ccc(C(=O)N[C@H](CNC(=O)CN(C)C)Cc2ccc(-c3cn4cccc([C@H](C)O)c4n3)cc2)cc1Cl`, the Potency is 0.332 µM (active).

Consider `N#CC(=C(N)Sc1ccc(N)cc1)c1ccccc1C(F)(F)F`, for which the max response is -9.42% (inactive). Turning to `CC(C=CC1=C(C)CCCC1(C)C)=CC=CC(C)=CC(=O)Nc1ccc(O)cc1`, the Potency is 38.2 µM (active). Consider `COC[C@H](NC(=O)c1cnc(C)s1)C(=O)N[C@@H](COC)C(=O)N[C@@H](Cc1ccccc1)C(=O)[C@@]1(C)CO1`, for which the Potency is 0.469 µM (active). In the case of `CCCCCN=C(N)NN=Cc1c[nH]c2ccc(OC)cc12`, the Potency is 10.5 µM (active). As to `O=C(NC1CC1)c1cccc(-c2ccc3c(NC(=O)C4CC4)n[nH]c3c2)c1`, the Potency is 4.18 µM (active). Still for that read-out and setting: the figure for `CCc1ccc(C(=O)Nc2cc(CN3CCN(C)CC3)cc(C(F)(F)F)c2)cc1C#Cc1cnc2ccnn2c1` is 8.33 µM (active). In the case of `CC(C)(O)CC[C@@H](O)[C@](C)(O)[C@H]1CC[C@@]2(O)C3=CC(=O)[C@@H]4C[C@@H](O)[C@@H](O)C[C@]4(C)[C@@H]3CC[C@]12C`, the max response was -6.66% (inactive). Regarding `NC(=NCCCCCCN=C(N)N=C(N)Nc1ccc(Cl)cc1)N=C(N)Nc1ccc(Cl)cc1`, the Potency is 8.33 µM (active). Turning to `O=[N+]([O-])c1cn2c(n1)OC[C@@H](OCc1ccc(OC(F)(F)F)cc1)C2`, the max response is -6.53% (inactive). As for `OCCNC1CCCc2c1[nH]c1ccc(-c3ccccc3)cc21` (configuration not stated), the Potency is 14.6 µM (active).

Consider `CN[C@H](CC(C)C)C(=O)N[C@H]1C(=O)N[C@@H](CC(N)=O)C(=O)N[C@@H]2C(=O)N[C@H]3C(=O)N[C@H](C(=O)N[C@H](C(=O)O)c4cc(O)cc(O)c4-c4cc3ccc4O)[C@H](O)c3ccc(c(Cl)c3)Oc3cc2cc(c3O[C@@H]2O[C@H](CO)[C@@H](O)[C@H](O)[C@@H]2O[C@H]2C[C@](C)(N)[C@H](O)[C@H](C)O2)Oc2ccc(cc2Cl)[C@H]1O`, for which the max response is 5.98% (inactive). Turning to `Nc1nc(N)c2nc(-c3cccc(O)c3)c(-c3cccc(O)c3)nc2n1`, the Potency was 10.5 µM (active).

Consider `Cc1cncc2cccc(S(=O)(=O)N3CCCN(C(=O)CN)C[C@@H]3C)c12`, for which the max response is -18.7% (inactive) and -19.4% (inactive). In the case of `Oc1ccc(-c2ccc(-c3cc(Nc4cccc(CNC5CC5)c4)n[nH]3)cc2)c(O)c1`, the Potency was 1.32 µM (active). With `O=C(CCCCCCC(=O)Nc1cccnc1)NO`, the Potency is 14.8 µM (active). With `COc1cc2c(cc1O)CCC1C2CC[C@@]2(C)C1CC[C@@H]2O` (some centres not stated), the Potency is 3.32 µM (active). On the same count and under the same terms, to `C[C@]12CC[C@@H]3c4ccc(O)cc4CC[C@H]3[C@H]1CC[C@H]2O` belongs 11.8 µM (active); to `CN1CCCN(C(=O)c2cccc(-c3ccc(C=C4C(=O)Nc5ccc(Cl)cc54)o3)c2)CC1`, 23.5 µM (active).

Consider `C[C@H](NCc1ccc(OCc2cccc(F)c2)cc1)C(N)=O`, for which the Potency is 9.35 µM (active).

Turning to `CCCCCCCCCCCC(CC1OC(=O)C1CCCCCC)OC(=O)C(CC(C)C)NC=O` (configuration not stated), the max response was 7.07% (inactive). For `C[C@H]1[C@@H](OC(=O)CCC(=O)O)O[C@@H]2O[C@@]3(C)CC[C@@H]4[C@H](C)CC[C@@H]1[C@@]24OO3`, the Potency was 18.7 µM (active). The same measure, in the same setting: to `COc1ccc(Nc2cc(-c3cnc(N)nc3)nc(N3CCOCC3)n2)cn1` belongs 2.96 µM (active). In the case of `COc1cccc2c1C(=O)c1c(O)c3c(c(O)c1C2=O)C[C@@](O)(C(=O)CO)C[C@@H]3O[C@H]1C[C@H](N)[C@H](OC2CCCCO2)[C@H](C)O1` (some centres not stated), the Potency was 0.833 µM (active). Consider `CC(O)(C#Cc1ccc2c(c1)N(c1nc(N)ncc1Cl)CC2)c1nccs1` (configuration not stated), for which the max response is -15.7% (inactive). The same measure, in the same setting: the figure for `Cc1ccc(-n2[nH]c(C)c(N=Nc3cccc(-c4cccc(C(=O)O)c4)c3O)c2=O)cc1C` is -13.9% (inactive).
